PubChem BioAssay AID651629 (Sanford-Burnham Center for Chemical Genomics, 2012)
Some of the results follow. Unmarked numbers belong to inactive results. Calls of active or inactive are those of the source.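 The calls were made as follows: active = mean inhibition across replicates of 40% or more; inactive = mean inhibition below 40%.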

Assay: triacylglycerol accumulation inhibitors, retest, confirmation, cell-based, single concentration, Nile Red fluorescence, H9c2 (AID 651629);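 also: plate controls were DMSO only wells for no effect and Triacsin C treated wells for full effect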
Settings: H9c2 lipid accumulation, at 12.5 µM, hits give high values, cells loaded with 200 µM oleic acid

Row | Compound | inhibition
1 | CCCC(=O)Nc1nc2ccc(NC(=O)c3c(F)c(F)c(OC)c(F)c3F)cc2s1 | 69% (active)
2 | COc1cc(/C=C2\Oc3ccc(C#Cc4ccc(O)cc4)cc3C2=O)cc(OC)c1 | 103% (active)
3 | COc1ccc2sc(-c3ccc(N(C)C)cc3)c(C#CCO)c2c1 | 85.7% (active)
4 | C=CCC[C@@H](Cc1ccc(F)cc1)C(=O)OC[C@H](Cc1c[nH]c2ccccc12)NC(=O)[C@@H](CC=C)CC(=O)N(CCO)Cc1ccccc1 | 80% (active)
5 | CCCCN1C(=O)/C(=C/C=C2/C=Cc3ccccc3N2CC)SC1=S | 127% (active)
6 | CC(=O)c1cccc(-c2ccc(CN3C(CC(C)C)C(=O)N(Cc4cn(CC5CCCCC5)nn4)CCS3(=O)=O)cc2)c1 (stereo not given) | 47% (active)
7 | CN(C)C(=O)c1cccc(-c2cnc3c(NC=O)cc(-c4ccc(C(=O)N5CCOCC5)cc4)cn23)c1 | 58% (active)
8 | CN(/N=C/c1ccccc1)C(=S)c1ccccc1 | 12.5%
9 | O=C(Nc1nc(-c2ccncc2)cs1)C1COc2ccccc2O1 (stereo not given) | 31.4%
10 | O=C(Cc1cccc2ccccc12)Nc1ccc2oc(-c3ccccc3)nc2c1 | 25.7%
11 | O=C(Nc1ccc(-c2csc(Nc3cccc(C(F)(F)F)c3)n2)cc1)c1cccc(C(F)(F)F)c1 | 66% (active)
12 | CC(C)C(=O)N1CCC2(CC1)Oc1ccc(F)cc1C(=O)C21CC(c2ccccc2)=NO1 (stereo not given) | -2.17%
13 | C=CCn1c(SCc2c(C)noc2C)nc2sc3c(c2c1=O)CCC(C)C3 (stereo not given) | 49.4% (active)
14 | COC(=O)c1ccc(NCc2cc(O)ccc2O)cc1 | 29.9%
15 | CCOCCC(=O)Nc1ccc2c(c1)c(=O)n(C)n2-c1ccc2ccccc2c1 | 47.5% (active)
16 | CN(C)CC(O)COc1ccc(C(C)(C)c2ccc(OCC(O)CN(C)C)cc2)cc1 (stereo not given) | 20.9%
17 | COC(=O)c1ccc(-c2c(-c3ccccc3)ncc3cc(OC)c(OC)cc23)cc1 | 13.2%
18 | C=CCNC(=S)N/N=C/c1ccc(C)s1 | 24.3%
19 | O=C1c2ccccc2C(=O)c2c1cccc2N1CCN(C/C=C/c2ccccc2)CC1 | 64% (active)
20 | CCN(CC)CCC(c1ccc2c(c1)OCO2)c1c(OC)cc(OC)c2c(-c3ccccc3)cc(=O)oc12 (stereo not given) | 47.8% (active)
21 | Oc1cccc2cc(-c3ccncc3)cnc12 | 71.1% (active)
22 | COc1ccc(/C=C2/CCCc3ccccc3C2=O)cc1 | 54.5% (active)
23 | CN(C)CCNC(=O)c1cccc(-c2cnc3c(NC=O)cc(-c4cccc(C(F)(F)F)c4)cn23)c1 | 50.4% (active)
24 | Cc1ccc(-c2nc3ccccc3[nH]2)cc1NC(=O)c1sc2ccccc2c1Cl | 35.7%
25 | CN(C)C(=S)N=c1ssc(=S)n1Cc1ccco1 | 62.1% (active)
